Reference: ChEMBL document CHEMBL1157539, “Thousands of chemical starting points for antimalarial lead identification” (Nature, 2010)

test system: Plasmodium falciparum; assay: GSK_TCMDC: Inhibition of Plasmodium falciparum 3D7 in whole red blood cells, using parasite LDH activity as an index of growth. Test compounds present at 2uM; assay type: functional

Structure (SMILES) | Inhibition [%]
O=C(O)C(F)(F)F.O=S(=O)(/C=C/c1ccccc1)N(Cc1ccc(-c2ccc(CNCCc3ccccc3)cc2)cc1)CC1CCCCN1 (configuration not stated) | 100
COc1ccccc1N1CCN(CCCCNC(=O)c2ccc(NC(=O)c3ccc(C(F)(F)F)cc3)cc2)CC1 | 100
CCOC(=O)c1ccc(N(CCCN(CCCN(c2ccc(C(=O)OCC)cc2)S(=O)(=O)c2ccc(C)cc2)CCc2ccc(O)cc2)S(=O)(=O)c2ccc(C)cc2)cc1 | 96
O=S(=O)(ON=C1CCc2ccccc21)c1ccc(Cl)cc1 | 100
Oc1nc(Cc2ccccc2)nc2ccc(Cl)cc12 | 92

test system: Plasmodium falciparum; assay: GSK_TCMDC: Inhibition of Plasmodium falciparum Dd2 in whole red blood cells, using parasite LDH activity as an index of growth. Test compounds present at 2uM; assay type: functional

Structure (SMILES) | Inhibition [%]
COc1ccc(NC(=O)c2ccc(-c3nc(-c4ccc(Cl)cc4)cs3)cc2)cc1N1CCN(C)CC1 | 34
CN(C(=O)Cc1ccc(Cl)cc1)C1CCN(CCCCCNC(=O)/C=C/c2ccc(Cl)c(Cl)c2)CC1 | 16
CC(C)(C(=O)Nc1ccc(C2CCC(NCC3CC3)CC2)c(Cl)c1)c1cccc(OC(F)F)c1 (configuration not stated) | 23
CS(=O)(=O)c1cccc(-c2cnc3[nH]cc(-c4cccc(CCN)c4)c3c2)c1.O=C(O)C(F)(F)F | 74
CCCCCCN1CCC(NCc2ccc(C)cc2)CC1.O=C(O)C(F)(F)F | 4
O=C(O)C(F)(F)F.O=C(c1cccs1)N(Cc1cccc(-c2ccc(CNCCc3ccccc3)cc2)c1)C1CCN(Cc2ccccc2)CC1 | 76
COc1ccc2ncc(OC)c(CCN3CC[C@@H](NCc4ccc5c(n4)NC(=O)CS5)[C@H](O)C3)c2n1 | 99
